RGS4 inhibitor: Inhibitors of Regulator of G Protein Signaling (RGS) 4: qHTS; Potency, µM (highest dose often 114 µM), for inactives: top-dose activity change, negative = inhibition, actives largely listed as inhibitors; Regulator of G-protein signaling 4 (Homo sapiens), P49798; AID 504845, 2011; 0.039% of 390,000 active; Transcreener GDP fluorescence polarization, RGS4-accelerated GTP hydrolysis; active = well fitted inhibition curve with a large enough effect; inconclusive = small, poorly fitted or top-dose-only effect; inactive = no such curve, though single readings can be large or run the other way; note: potency is the fitted concentration of half-maximal effect; % is set by controls: 0 for no effect and ±100 for the full control effect; nearly all actives have a fitted effect of over 75% in size
Target sequence (P49798 whole entry, looked up): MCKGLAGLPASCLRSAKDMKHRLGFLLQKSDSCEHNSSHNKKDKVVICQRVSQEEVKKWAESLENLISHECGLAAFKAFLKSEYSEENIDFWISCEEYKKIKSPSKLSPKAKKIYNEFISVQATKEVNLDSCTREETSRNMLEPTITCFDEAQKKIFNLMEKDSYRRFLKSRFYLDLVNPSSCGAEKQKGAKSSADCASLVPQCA
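MLSMR compounds (23 nl, pin-transferred) preincubated 10 min at room temperature with a 500nM (2x) first reagent, then RGS4 at 900nM (2x) plus Transcreener GDP mix added; fluorescence polarization (620/688 nm) read before and after 90 min at 30 °C.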
pAkt inh: HTS Assay for Inhibitors of Akt Phophorylation: Primary Screen; Neuro2A IGF-stimulated pAkt S473 HTRF, 20 min; active compounds read low; activity change, % for hits at 50 µM; 0.32% of 360,000 active; in the data active = activity change below about -80%; inconclusive = mostly about -51% to -80%; note: % is set by controls: 0 for no effect and ±100 for the full control effect
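Neuro2A cells in DMEM with 0.5% FBS, overnight at 37 deg C, given compound at single 50 µM final, then IGF (6 nM final) for 20 min at 37 deg C. Lysed; phospho-Akt Ser473 by HTRF after 24 h, 665/615 ratio.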
DRD3 antagonist: qHTS of D3 Dopamine Receptor Antagonist: qHTS | 2.5% of 360,000 active | D(3) dopamine receptor (Homo sapiens), P35462 | max response, negative = inhibition, % | D3R cells, DiscoveRx beta-arrestin luminescence, antagonist mode; active compounds read low; in the data active = max response below about -50%; inconclusive = no clear call, values can overlap the other calls; note: % is set by controls: 0 for no effect and ±100 for the full control effect
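Cells expressing the human receptor were seeded at 1500 cells/well, incubated overnight at 37 degrees C in 5% CO2, then exposed to library compounds with dopamine controls for 90 minutes at 37 degrees C before luminescent detection.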
D3 ag: qHTS of D3 Dopamine Receptor Agonist: qHTS | D3R DiscoveRx beta-arrestin cells, luminescence, 90 min | AID 652048, 2013 | 0.58% of 410,000 active | max activation, %; in the data active = max activation above about 30%; note: 0% is about no effect
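Agonist mode: compounds and dopamine controls were applied to plated cells for 90 min at 37 degrees C after an overnight attachment at 1500 cells/well. Luminescent read-out followed 30 - 60 minutes at room temperature with DiscoveRx detection reagent.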
PI4K2A inh: qHTS for small molecular inhibitors of PI4K2A. activity change, negative = inhibition, % at 76.9 µM. purified PI4K2A, ADP-Glo luminescence, 1 h; active compounds read low. AID 1346378, 2018. 0.13% of 420,000 active; in the data active = activity change below about -50%; inconclusive = mostly about -30% to -49%;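 note: -100% = wells without enzyme as full effect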
Target sequence (Q9BTU6 whole entry, looked up): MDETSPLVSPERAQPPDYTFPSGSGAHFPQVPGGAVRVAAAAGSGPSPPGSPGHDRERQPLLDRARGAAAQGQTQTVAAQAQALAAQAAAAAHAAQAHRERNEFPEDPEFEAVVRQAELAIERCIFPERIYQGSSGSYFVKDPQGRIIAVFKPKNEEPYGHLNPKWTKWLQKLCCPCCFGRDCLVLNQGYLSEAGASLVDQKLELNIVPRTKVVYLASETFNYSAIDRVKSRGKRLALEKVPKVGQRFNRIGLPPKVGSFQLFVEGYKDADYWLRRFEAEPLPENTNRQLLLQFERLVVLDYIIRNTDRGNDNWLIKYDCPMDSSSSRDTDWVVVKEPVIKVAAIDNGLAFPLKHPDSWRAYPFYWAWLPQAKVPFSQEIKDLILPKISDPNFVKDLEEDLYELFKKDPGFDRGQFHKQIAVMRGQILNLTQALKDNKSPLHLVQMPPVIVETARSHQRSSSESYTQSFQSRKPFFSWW
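Compounds are screened against recombinant PI4K2A using PI as substrate and ATP, the latter dispensed at 300 microM. Reactions run one hour at ambient temperature before ADP-Glo detection; full inhibition defined by wells lacking enzyme.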
LDHA block: qHTS assay for inhibitors of human lactate dehydrogenase; L-lactate dehydrogenase A chain (Homo sapiens), P00338; purified LDHA, NADH/diaphorase-resazurin fluorescence; active compounds read low; activity change, % (values are at about 110 or 230 µM); 0.15% of 480,000 active; in the data active = activity change below about -30%; inconclusive = mostly about -25% to -30%;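 note: plate controls were DMSO wells for no effect and wells without enzyme for full effect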
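Human LDH5 at 2 nM final in Tris HCl pH 7.4 with 0.06 mM NADH and 0.2 mM pyruvate, reacted 5 minutes at room temperature. Remaining NADH coupled via diaphorase/resazurin; resorufin fluorescence read at 0 and 20 minutes, normalized to enzyme-free and DMSO wells.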
* hit, by the source's call; i = inactive; ? = inconclusive; . = not tested or not shown; [ ] = dose if it differs, or a comment. The list is not random: actives were taken first. Their share in the collection is about 2.8%.

SMILES	RGS4 inhibitor	pAkt inh	DRD3 antagonist	D3 ag	PI4K2A inh	LDHA block
Cn1c(=O)c2c(ncn2CC(=O)Nc2nc(-c3ccccc3Cl)cs2)n(C)c1=O	-21.5%	i	16.2	32.3*	-6.1	2.8
CN1C2CCC1/C(=C\c1ccccc1F)C(=O)/C2=C/c1ccccc1F	-26.4%	i	-53.6*	-7.6	-2.6	-2.6
COc1cccc(N2CCN(Cc3ccsc3)CC2)c1	-9.3%	i	-70.7*	-9.7	2.5	1.4
O=c1[nH][nH]c(C(F)(F)F)c1C=Nc1ccccc1	3.7%	i	-53.9*	-3.6	-3.9	-4.8
CC1=C(/C=C/C(C)=C/C=C/C(C)=C\C(=O)O)C(C)(C)CCC1	1.4%	i	10.7	0.2	-0.3	-0.9
CC1(C)CC(=O)c2cc(C(=O)Nc3ccc(Br)cc3)c(=O)n(-c3ccc(Cl)cc3)c2C1	-0.4%	.	.	52.5*	1.2	-3.8
CCN(CC)C(CNC(=O)Nc1cccc(C(=O)N2CCOCC2)c1)c1ccsc1 (configuration not stated)	.	.	.	.	.	4.2
COc1ccc(C2=NN(c3nc(C(=O)O)cs3)C(O)(C(F)(F)F)C2)c(OC)c1 (configuration not stated)	-39.7%	i	2.9	-5.5	-6.3	-63.5*
CCc1ccc(N2CC(c3nnc(NC(=O)Cc4ccc(F)cc4)s3)CC2=O)cc1 (configuration not stated)	.	.	.	.	.	1.5
Cc1cccc2c1N(CCCOc1ccccc1)C(=O)C2=O	-45.2%	i	-50.2*	-9.8	30.9	1.9
Brc1ccc(CSc2ccc(-c3ccccn3)nn2)cc1	.	.	.	.	.	-31.1*
COc1cccc(-c2cc(=O)c3ccccc3o2)c1N	?	.	.	.	1.4	.
Cc1cccc(Nc2nn3c(=O)c4ccccc4nc3s2)c1	-15.8%	-101.6%*	13.8	-1.2	4.0	-9.9
CCN(CCCNC(=O)CN1N=C(c2ccccc2)CCC1=O)c1cccc(C)c1	9.7%	.	.	40.5*	-9.1	15.5
CCCCCCCCS(=O)CCC(N)=O (configuration not stated)	.	.	.	.	.	2.7
N#Cc1c(Nc2ccccc2Cl)s[nH]c1=O	?	i	-64.7*	-3.4	-1.0	-11.3
CCn1c(SCC(=O)N2CCCc3ccccc32)nnc1-c1cccs1	8.3%	i	-68.0*	5.0	-1.0	-8.2
O=C(Nc1ccccc1C(=O)O)c1ccc(Cl)c(S(=O)(=O)N2CCOCC2)c1	21.1%	i	24.5	9.4	0.9	-6.0
COc1ccc(/C=N/OCC(=O)Nn2c(C)nc3ccccc3c2=O)cc1	-0.8%	i	8.2	32.5*	6.7	1.7
COC(=O)c1[nH]c2ccccc2c1NC(=O)CN1CCN(C(=O)c2ccco2)CC1	-8.7%	i	-52.2*	30.9*	-0.4	0.0
O=C(OCc1ccccc1)c1ccc(Br)o1	15.5%	-107.0%*	0.0	-10.2	3.7	-2.8
CNC(=O)CCNC(=O)c1ccccc1-c1ncc(-c2ccc(F)cc2)o1	.	.	.	.	.	-5.5
CC(C)C12CN3CC(C(C)C)(CN(C1)C3c1c[nH]c3ccccc13)C2=O (configuration not stated)	.	.	.	.	.	-7.1
Cn1c(=O)[nH]c(=O)c2c1nc(SCCN1CCOCC1)n2CCCc1ccccc1	38.1%	i	-5.4	0.7	-6.6	-0.7
OCCNC(=S)Nc1ccccc1F	.	.	.	.	.	1.7
SMILES	RGS4 inhibitor	pAkt inh	DRD3 antagonist	D3 ag	PI4K2A inh	LDHA block
O=C(Nc1cccc2cccnc12)c1csc([C@@H]2O[C@H](CO)[C@H](O)[C@H](O)[C@H]2O)n1	.	i	-116.9*	-21.2	-8.1	-3.0
O=C(NCCN1CCN(c2ccccc2)CC1)Nc1cccc(Br)c1	-18.2%	i	-75.1*	9.8	-2.4	-1.3
COc1ccc(N2CCN(CCCNC(=O)CCC(=O)N3CCOc4ccc(Cl)cc43)CC2)cc1	37.0%[11.4 µM]	i	?	-14.3	7.0	-5.0
COc1ccc(-c2nc3c(s2)CN(C(C(=O)O)c2c[nH]c4ccc(CO)cc24)CC3)cc1 (configuration not stated)	.	.	.	.	.	3.4
Cc1c(NC(=O)c2cc(-c3ccco3)on2)c(=O)n(-c2ccccc2)n1C	7.2%	i	-4.4	2.3	-0.1	-7.5
CCNC(=S)NC1CC2CCCC(C1)N2CCc1ccccc1 (configuration not stated)	5.5%	i	0.2	-0.6	0.5	-8.6
CCc1oc(C(=O)O)cc1COC	25.2%	i	15.3	0.3	-0.4	-1.0
Cc1ccc(NC(=O)CSCC(=O)OC(C)C(=O)Nc2ccc(S(N)(=O)=O)cc2)c(C)c1 (configuration not stated)	-7.7%	i	0.0	5.1	-2.7	-43.8*
O=[N+]([O-])c1ccc(N2CCN(C(=S)Nc3ccccc3)CC2)cc1	-4.2%	i	6.5	5.7	0.3	-1.9
O=C(Nc1ccccc1Cl)c1nc2ccccc2nc1N1CCOCC1	.	.	.	.	.	5.7
Cc1ccc(-c2cc(C(=O)N3CCN(C(=O)c4ccco4)CC3)c3ccccc3n2)cc1	.	.	.	.	.	4.3
CSCc1ccc(C(=O)Nc2cccc(F)c2)o1	.	.	.	.	.	0.0
O=C(CCc1cccs1)Nc1ccc(N2CCOCC2)cc1	.	.	.	.	.	1.8
CCO/C(=C/c1sc2ccc(OC)cc2[n+]1CCCS(=O)(=O)[O-])CC	-47.8%	.	-73.0*	-0.5	-7.7	0.0
O=C(N/N=C/c1ccc([N+](=O)[O-])s1)c1ccccc1	-14.0%	i	?	-11.4	-2.8	-62.8*
CN1CCC(=C2c3ccccc3CCc3cccnc32)CC1	.	.	.	-24.9	-1.7	.
O=C(O[C@@H]1OC2COC(=O)c3cc(O)c(O)c(O)c3-c3c(cc(O)c(O)c3O)C(=O)O[C@@H]([C@H]1O)[C@@H]2O)c1cc(O)c(O)c(O)c1	?	i	17.2	32.1*	?	23.4
Cc1ccc(-c2nn3cnnc3s2)cc1NC(=O)c1ccc(-c2cccc(Cl)c2)o1	.	.	.	.	.	4.8

Screening results as filed in PubChem.
